As usually defined, the AC50 is the concentration at which the activity in the assay is half-maximal.

Molecules are shown by their SMILES. Calls of active or inactive are those of the source. How the source made its calls: active means hit-call score of the fitted dose curve at least 0.9, where 1 is the maximum; inactive means score below 0.9.

Test [1] addresses Transcription factor E2F1 (Homo sapiens) (UniProt Q01094). Put plainly: ATG_E2F_CIS: Attagene CIS-FACTORIAL HepG2 Assay for human E2F Transcription Factor 1 (AID 2282935). The following applies: HepG2 Attagene cis-reporter, E2F reporter RNA transcripts; actives raise or lower the signal. The method in brief:
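HepG2 cells transiently transfected with multiplexed cis-element reporter units, dosed for 24 h. Reporter mRNA measured by RT-PCR, 6-FAM primer-extension labeling, HpaI digestion and capillary electrophoresis; bidirectional fit versus DMSO baseline.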

Test [2] is described as follows: ATG_E_Box_CIS: Attagene CIS-FACTORIAL HepG2 Assay for human Enhancer Box (E-box) (AID 2282936). The following applies: HepG2 E-box cis-reporter transcription, actives raise or lower the signal. An outline of the steps:
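HepG2 cells transiently transfected with multiplexed cis-element reporter units sensing endogenous transcription factor activity; 24 h compound exposure. Reporter mRNA measured by RT-PCR, 6-FAM primer extension, HpaI digestion and capillary electrophoresis; bidirectional fit versus DMSO.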

The nature of test [3]: ATG_M_61_CIS: Attagene CIS-FACTORIAL HepG2 Assay for M61 Transcription Factor (Internal Marker) (AID 2282937). The following applies: HepG2 Attagene CIS-FACTORIAL M61 internal marker reporter; actives raise or lower the signal. The method in brief: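 Cells were transfected with reporter units under cis-regulatory promoters, treated with chemicals for 24 h, then lysed for RNA. Reporter transcripts were quantified by RT-PCR and capillary electrophoresis, and activity was fitted bidirectionally against DMSO.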

Test [4] is described as follows: ATG_EGR_CIS: Attagene CIS-FACTORIAL HepG2 Assay for human Early Growth Response 1 (EGR1) (AID 2282938). Particulars: HepG2 Attagene CIS-FACTORIAL EGR reporter mRNA; actives raise or lower the signal. The method in brief: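 Endogenous TF activity in HepG2 liver cells was gauged through cis-promoter reporter constructs transiently transfected. After 24 h dosing, reporter mRNA was quantified by RT-PCR and capillary electrophoresis, and curves fitted in both directions versus DMSO.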

Test [5] is described as follows: ATG_M_19_CIS: Attagene CIS-FACTORIAL HepG2 Assay for M19 Transcription Factor (Internal Marker) (AID 2282939). The following applies: HepG2 Attagene CIS-FACTORIAL M19 internal marker reporter; actives raise or lower the signal. The method in brief:
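Transfect HepG2 with MRTU reporter library → dose chemical, 24 h → isolate total RNA, reverse-transcribe with oligo(dT) → PCR, 6-FAM label, HpaI cut (2 h, 37 C) → capillary electrophoresis. Bidirectional fit vs DMSO.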

The nature of test [6]: ATG_Ets_CIS: Attagene CIS-FACTORIAL HepG2 Assay for human Erythroblast Transformation Specific (ETS) (AID 2282941). Particulars: HepG2 ETS cis-reporter transcription, actives raise or lower the signal. An outline of the steps: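 Steps: transfect HepG2 with multiple reporter units; treat compound 24 h; isolate RNA, DNase-treat, reverse-transcribe; PCR-amplify, label with 6-FAM, digest with HpaI; separate by capillary electrophoresis. Activity fitted both directions versus DMSO.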

Test [7] has as its target Hepatocyte nuclear factor 3-beta (Homo sapiens) (UniProt Q9Y261). Put plainly: ATG_FoxA2_CIS: Attagene CIS-FACTORIAL HepG2 Assay for human Forkhead box A2 (FOXA2) (AID 2282942). The following applies: HepG2 cis-reporter transcription factor activity, 24 h; actives raise or lower the signal. An outline of the steps:
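Endogenous transcription factor activity was read in HepG2 cells carrying transiently transfected cis-promoter reporter units. After 24 h dosing, reporter mRNA was quantified by RT-PCR and capillary electrophoresis, and values fitted bidirectionally versus DMSO.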

The nature of test [8]: ATG_FoxO_CIS: Attagene CIS-FACTORIAL HepG2 Assay for human Forkhead box O (FoxO) (AID 2282943). The following applies: HepG2 Attagene cis-reporter, FoxO element, mRNA; actives raise or lower the signal. The method in brief:
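24 h chemical exposure, HepG2 with transient cis-MRTU transfection. RNA extraction, oligo(dT) RT, reporter-specific PCR, primer-extension labelling, HpaI digestion, CE fragment analysis; bidirectional fit, DMSO baseline.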

Test [9] can be described thus: ATG_GATA_CIS: Attagene CIS-FACTORIAL HepG2 Assay for human GATA Binding Protein (AID 2282944). The following applies: HepG2 GATA cis-element reporter, Attagene multiplex mRNA; actives raise or lower the signal. The method in brief:
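Transient MRTU transfection, HepG2, 24 h compound exposure. Total RNA → oligo(dT) RT → PCR → 6-FAM primer extension → HpaI cut → CE. Bidirectional fit vs DMSO.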

A short description of test [10]: ATG_ERE_CIS: Attagene CIS-FACTORIAL HepG2 Assay for Estrogen Response Element (ERE) (AID 2282940). The following applies: HepG2 ERE cis-reporter, Attagene RNA transcript; actives raise or lower the signal. The method in brief:
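Transient MRTU transfection of human HepG2; cis-element promoters; 24 h dosing; total RNA → RT (oligo dT) → PCR → 6-FAM primer extension → HpaI digest → CE fluorescence. Bidirectional fit, DMSO baseline.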

Sequence of Transcription factor E2F1 (Homo sapiens) (Q01094 whole entry, looked up): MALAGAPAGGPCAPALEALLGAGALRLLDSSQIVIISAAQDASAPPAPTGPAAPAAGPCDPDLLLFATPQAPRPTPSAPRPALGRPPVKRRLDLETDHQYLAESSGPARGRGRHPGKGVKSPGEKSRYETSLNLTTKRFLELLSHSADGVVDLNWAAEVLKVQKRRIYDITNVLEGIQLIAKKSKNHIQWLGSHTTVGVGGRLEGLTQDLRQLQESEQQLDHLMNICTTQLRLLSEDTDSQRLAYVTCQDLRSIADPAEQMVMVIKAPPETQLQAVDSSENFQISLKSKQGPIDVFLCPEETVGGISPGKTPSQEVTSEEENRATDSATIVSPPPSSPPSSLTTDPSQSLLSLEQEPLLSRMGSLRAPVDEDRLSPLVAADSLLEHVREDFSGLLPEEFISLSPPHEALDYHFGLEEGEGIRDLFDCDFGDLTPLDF
Sequence of Hepatocyte nuclear factor 3-beta (Homo sapiens) (Q9Y261 whole entry, looked up): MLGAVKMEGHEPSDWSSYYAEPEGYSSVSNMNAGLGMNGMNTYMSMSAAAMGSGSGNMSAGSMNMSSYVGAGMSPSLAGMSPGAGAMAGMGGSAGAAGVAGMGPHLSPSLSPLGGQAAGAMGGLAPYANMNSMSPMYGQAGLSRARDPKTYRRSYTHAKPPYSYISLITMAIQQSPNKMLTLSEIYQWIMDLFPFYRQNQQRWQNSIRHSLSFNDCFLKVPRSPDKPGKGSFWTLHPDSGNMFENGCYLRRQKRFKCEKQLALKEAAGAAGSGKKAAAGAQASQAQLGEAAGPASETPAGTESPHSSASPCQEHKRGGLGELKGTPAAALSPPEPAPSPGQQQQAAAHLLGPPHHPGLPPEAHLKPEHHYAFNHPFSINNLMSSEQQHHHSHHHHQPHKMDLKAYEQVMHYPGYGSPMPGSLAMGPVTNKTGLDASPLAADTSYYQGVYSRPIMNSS

For `CCS(=O)(=O)c1cccnc1S(=O)(=O)NC(=O)Nc1nc(OC)cc(OC)n1`, the compound was called inactive in test [1], in test [2], in test [3], in test [4], in test [5] and in [6]. The result in test [7], in [8] and in test [9] was inactive.

Take `CCOc1nc(NC)nc(NC(=O)NS(=O)(=O)c2ccccc2C(=O)OC)n1`: the outcome in test [1], in [2], in test [3], in [4], in test [10] and in test [6] was inactive. In addition, the result in test [7], in test [8] and in [9] was inactive.

For the compound `N#CN`, the compound was called inactive in test [1], in [2], in test [3], in test [4], in test [10] and in [6]. Further, the compound was classed as inactive in [7], in [8] and in test [9].

For `O=C(O)C(F)(F)C(F)(F)C(F)(F)C(F)(F)C(F)(F)C(F)(F)C(F)(F)F`, the result in test [1], in test [2], in [3], in [4], in [6] and in test [7] was inactive. For the same compound, the compound was called inactive in test [8] and in test [9].

For `OCCOc1ccccc1`, the result in test [1], in [2], in test [3], in test [4], in test [10] and in test [6] was inactive. Also, the result in test [7], in [8] and in [9] was inactive.

For `CN1CSC(=S)N(C)C1`, the compound was classed as inactive in [1], in test [2], in test [3], in test [4], in [10] and in test [6]. Further, the result in test [7], in test [8] and in test [9] was inactive.

Turning to `O=C(O)COc1ccc(Cl)cc1Cl`, the result in test [1], in [2], in test [3], in [4], in [6] and in [7] was inactive. Also, the result in test [8] and in test [9] was inactive.

Consider `CCOC1Oc2ccc(OS(C)(=O)=O)cc2C1(C)C` (centres undefined), for which the outcome in test [1], in test [2], in [3], in test [4], in test [10] and in test [6] was inactive. The compound was called inactive in test [7], in test [8] and in [9].

Consider `CCC(C)Nc1c([N+](=O)[O-])cc(C(C)(C)C)cc1[N+](=O)[O-]` (centres undefined), for which the compound was called inactive in test [1], in test [2], in [3], in test [4], in test [6] and in test [7]. The outcome in test [8] and in test [9] was inactive. Moreover, the concentration at half-maximal activity (AC50) in [10] is 5.96 µM (active).

On to `O=C(NC(=O)c1c(F)cccc1F)Nc1ccc(OC(F)(F)C(F)OC(F)(F)F)c(Cl)c1` (centres undefined), for which the compound was called inactive in [1], in test [2], in [3], in test [4], in [10] and in [6]. The compound was classed as inactive in test [7], in [8] and in [9].

Consider `C[C@H]1[C@H](c2ccc(Cl)cc2)SC(=O)N1C(=O)NC1CCCCC1`, for which the results for the half-maximal activity concentration (AC50) in [1] and in test [4] were 20.9 µM (active) and 15.4 µM (active), respectively. In addition, the result in test [2], in test [3], in test [10], in [6], in test [7] and in [8] was inactive. In addition, in test [9], the result was inactive.

Regarding `COc1cc(OC)nc(NC(=O)NS(=O)(=O)c2cc(NC=O)ccc2C(=O)N(C)C)n1`, the compound was classed as inactive in test [1], in [2], in test [3], in [4], in test [10] and in test [6]. In addition, the outcome in test [7], in test [8] and in [9] was inactive.

As for `CCN(CC)C(=O)SCc1ccc(Cl)cc1`, the outcome in test [1], in test [2], in test [3], in test [10], in test [6] and in test [7] was inactive. Further, the call in test [8] and in test [9] was inactive. The AC50 in test [4] is 23.5 µM (active).

With `COP(=S)(OC)Oc1ccc([N+](=O)[O-])cc1`, the result in [1], in [2], in test [3], in test [4], in test [10] and in test [6] was inactive. For the same compound, the call in test [7], in [8] and in [9] was inactive.
